Screening data deposited in PubChem BioAssay by several laboratories.
HSF1 activator – increases HSF-1 driven luciferase reporter signal | actives 1.7% (n = 300,000) | NIH3T3-HGL HSF-1 luciferase reporter, MG132, 8 h; 100% = twice DMSO control signal | activation, % at 9 µM;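 active = mean replicate activation of at least 50% with a set share of replicates each reaching 50%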;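 also: 0% = median of the neutral control wells and 100% = twice that signal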
NR0B1 inh – NR0B1 (DAX1) inhibition | P51843 | HEK293 Gal4-DAX1 luciferase reporter, luminescence | inhibition, % at 6.75 µM | actives 0.99% (n = 340,000) | AID 504766;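 active = inhibition above the mean over all tested compounds plus 3 SD, cut at about 4.2% in these data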;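 also: 0% = DAX1-transfected cells with DMSO and 100% = empty-vector control cells with DMSO; inhibition shows as a rise in luminescence from relieved DAX1 repression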
Target sequence (P51843 207-470 limits assumed): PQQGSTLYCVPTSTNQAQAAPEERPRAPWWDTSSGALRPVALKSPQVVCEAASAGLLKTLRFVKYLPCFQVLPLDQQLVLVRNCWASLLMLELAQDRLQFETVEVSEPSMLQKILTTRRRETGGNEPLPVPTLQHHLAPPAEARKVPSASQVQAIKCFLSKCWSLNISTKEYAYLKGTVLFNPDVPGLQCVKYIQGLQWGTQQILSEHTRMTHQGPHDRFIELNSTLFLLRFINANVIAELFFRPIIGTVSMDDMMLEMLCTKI
HSF1 inh – HSF1 inhibition | NIH3T3-HGL HSE-luciferase, MG132-induced, luminescence 8 h; stronger effect = lower value | activity change, negative = inhibition, % at 7.5 µM (by protocol) | actives 0.77% (n = 300,000);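 active = more than half of replicate wells show activity change below -50%, luminescence cut by over half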;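 also: luciferase reports HSF-1 transcriptional activity via heat shock element; 0% = median of DMSO wells and -100% = zero luminescence signal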
GAA850 FXN act – activators of GAA850 frataxin (FXN) promoter; HEK293 lucGAA850 FXN promoter luciferase reporter, 24 h; percent of 10 µM SAHA response; actives 0.56% (n = 360,000); activation, % at 6 µM; AID 540364;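 active = activation above the average of all compounds screened plus 3 SD, cutoff fixed separately per campaign, cut at about 7.5% in these data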;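 also: 0% = DMSO wells and 100% = 10 µM SAHA wells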
HSP90 refold inh – blocks HSP90-mediated luciferase refolding in reticulocyte lysate; Rabbit reticulocyte lysate, luciferase refolding luminescence, 3 h; actives 0.91% (n = 290,000); AID 1789; inhibition, % at 5.6 µM;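 active = inhibition above the screen-wide mean plus 3 SD, computed separately per campaign, cut at about 16% in these data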;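 also: 0% = DMSO wells and 100% = 60 µM geldanamycin wells; inhibitors lower the luminescence because luciferase stays unfolded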
AHR activator – human AHR activation. actives 2.5% (n = 320,000). AHR-responsive luciferase reporter cells, luminescence. activation, % at 5 µM; in the data active = activation above about 47%;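 also: 0% = vehicle wells and 100% = reference agonist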
* = called active by the depositor; . = no result given. Only some compounds are listed: those with a hit (about 5.9% of all), similar ones and a draw of the others.

SMILES | HSF1 activator | NR0B1 inh | HSF1 inh | GAA850 FXN act | HSP90 refold inh | AHR activator
COc1ccc(OC)c(NC(=O)C(=S)NC2CCCCC2)c1 | -3 | 0 | 7 | 4 | 1 | 70*
Cc1cc(NCc2ccccn2)n2ncc(-c3ccc(Cl)cc3)c2n1 | 53* | . | 28 | 2 | 2 | 76*
Cc1ccc(NC(=O)CSc2nccn2C)cc1F | 6 | 1 | 22 | 3 | 0 | 9
O=C(Nc1ccsc1C(=O)NC1CC1)c1ccccc1 | -6 | -1 | -8 | -1 | -1 | 59*
Cc1c(NC(=O)c2cccc(NC(=O)Cc3ccccc3Cl)c2)c(=O)n(-c2ccccc2)n1C | . | 1 | . | -1 | . | .
CCc1nnc(N/N=C/c2cc(Br)c(O)cc2O)n1N | 57* | -1 | 40 | -1 | 7 | 18
Cc1cc(C)n(Cc2ccc(Cl)cc2Cl)c(=O)c1S(=O)(=O)c1ccccc1 | 59* | -1 | 23 | 3 | 1 | 4
COCCNC(=S)N/N=C(\C)c1ccc(O)cc1 | 7 | 1 | 5 | -4 | 3 | 3
COc1ccccc1Nc1cc(C(=O)N2CCc3ccccc3C2)c2ccccc2n1 | 24 | . | 12 | . | 4 | 64*
CC(C(=O)OCC(=O)N1CCCCC1)N1C(=O)c2ccccc2C1=O (stereo unspecified) | . | 0 | . | 0 | . | 0
CCCn1c(=O)[nH]c(=O)c2c1nc(-c1ccc(OC(F)F)c(OC)c1)n2CCOC | 11 | -1 | 13 | 4 | 0 | 25
Cc1ccc(C(=O)Oc2coc(CSc3nnc(NC(=O)C4CC4)s3)cc2=O)cc1C | . | 0 | . | 4 | 4 | .
Cc1cc(C)c(C)c(S(=O)(=O)Nc2ccccc2C(=O)O)c1C | -17 | 4.9* | 3 | 2 | -6 | 2
COc1cccc(-c2nnc(NC(=O)c3cccs3)s2)c1 | 35 | 3 | 2 | 2 | -5 | 64*
O=C(NCC1CCCN1S(=O)(=O)c1cccs1)C(=O)Nc1cccc(F)c1 (stereo unspecified) | 8 | -1 | 6 | 3 | . | 0
C/C(=N\Nc1ccc(F)cc1F)c1ccc(F)cc1 | -1 | . | -5 | . | -1 | 60*
CCN1C(=O)S/C(=C\c2ccc(N3CCOCC3)cc2C)C1=O | 65* | 2 | 45 | 4 | -3 | 0
CCOc1cc(N(CC)CC)ccc1/C=C(/C#N)c1nc2ccccc2[nH]1 | -17 | 6.5* | -7 | -2 | 18* | 6
O=C(Nc1ccc(Oc2ccccc2)cc1)c1csc([C@@H]2C[C@H](O)[C@@H](CO)O2)n1 | . | . | . | -3 | . | .
CCCC12CN3CC(C)(CN(C1)C3c1ccc3c(c1)OCO3)C2=O (stereo unspecified) | 66* | 1 | 31 | -2 | -1 | 7
COCCN1CCc2c(C)nc3c(-c4ccc(OC)c(OC)c4)cnn3c21 | 7 | 0 | 15 | 4 | -4 | 49*
O=[N+]([O-])c1cccc(C(=Nc2ccccc2)NO)c1 | -14 | -1 | -11 | 3 | -1 | 19
COc1cccc(CNC(=O)CCCn2nc(C)c3c(C)n(-c4ccc(C)cc4)nc3c2=O)c1OC | -12 | 0 | -6 | 0 | 3 | -2
COC1(OC)C(/C=C/c2ccc(Cl)cc2)C(C#N)(C#N)C1(OC)OC (stereo unspecified) | 99* | -2 | 80 | 0 | 6 | 5
COCCn1c(C)cc(/C=C2/SC(=O)N(C(C)C(=O)OC)C2=O)c1C (stereo unspecified) | 15 | 1 | 9 | 2 | 1 | -1
SMILES | HSF1 activator | NR0B1 inh | HSF1 inh | GAA850 FXN act | HSP90 refold inh | AHR activator
O=C(NNC1=Nc2ccccc2SC1)c1cccc([N+](=O)[O-])c1 | -2 | . | -1 | -2 | 3 | 49*
CCCCNc1c(C(=O)OCC)c(C)nc2c1cnn2CC | -2 | -1 | -9 | 4 | . | 31
Oc1ccccc1C=NN=Cc1ccccc1Cl | -58 | 3 | -58 | 5 | . | .
O=C(Nc1cccnc1)Nc1ccc(Cl)cc1Cl | 0 | 0 | 11 | 4 | -1 | 48*
CSc1ccc(C2N=C(c3ccccc3)NO2)cc1 (stereo unspecified) | -2 | 3 | 3 | 3 | 9 | 58*
CC(=O)c1ccc(NC(=O)CSc2nnc(-c3ccncc3)n2C2CC2)cc1 | . | 1 | . | 0 | . | -4
C[C@@H]1CN([C@H](C)CO)C(=O)c2cc(NS(=O)(=O)c3cn(C)cn3)ccc2O[C@@H]1CN(C)S(C)(=O)=O | . | 1 | . | -2 | . | -1
CC(C)C(N)c1csc(NC(=O)Nc2cccc(Cl)c2)n1 (stereo unspecified) | . | . | . | -2 | . | .
O=C(Cc1cccs1)Nc1nnc(SCc2ccc(Br)cc2)s1 | 18 | -1 | 8 | 5 | 1 | 48*
COc1cccc2c1C1COC3C4CC(C(=O)O)C(C(C2)N13)N4C (stereo unspecified) | . | -2 | . | -8 | . | .
COc1ccc2c(c1)c(C(=O)CN1CCCCC1)c(C)n2C | 72* | 3 | 32 | 2 | . | 3
Cc1ccc(NC(=O)COC(=O)CC2CC3CCC2C3)cc1S(=O)(=O)N1CCOCC1 (stereo unspecified) | . | 0 | . | 0 | . | 0
O=C(N/C(=C\c1cccnc1)C(=O)N1CCCCC1)c1cccc(Br)c1 | -14 | -1 | -1 | 0 | 3 | 1
CCCN(CC(=O)Nc1ccccc1OC)C(=O)c1cc(-c2cccs2)nn1-c1ccccc1 | 3 | -1 | 11 | 1 | . | 2
COc1cc2c(cc1/C=C/C(=O)O)OC(C)C2 (stereo unspecified) | 20 | 0 | 17 | 0 | -1 | 3
CCc1c(C)nc(SCC(=O)N2CCCCC2CC)[nH]c1=O (stereo unspecified) | -11 | 2 | 4 | 0 | -6 | 8
COc1cc(CNCCc2ccc(S(N)(=O)=O)cc2)ccc1OCC(=O)NC(C)(C)C | 5 | 0 | -7 | 1 | 2 | 49*
CC1CCN(CC(=O)Nc2ccc(S(=O)(=O)NC3CC3)cc2)CC1 | -72 | 2 | -65* | 1 | 1 | -1
O=c1oc2ccc(Br)cc2cc1-c1nc2ccccc2o1 | -15 | 0 | -10 | -2 | 2 | 7
O=C(CBr)c1ccc([N+](=O)[O-])c(CS(=O)(=O)c2ccc(Cl)cc2)c1 | 60* | 1 | 53 | -1 | 8 | 0
O=C(NNC1=C(C(=O)C(F)(F)F)CCC1)c1cccc(Cl)c1 | 26 | 5.2* | 4 | -1 | 6 | 3
Oc1ccc2ccccc2c1CN1CCN(c2ccccc2F)CC1 | 84* | 2 | 73 | 3 | -1 | .
CC(C)OC(=O)CSc1nnc(C2CCCCC2)n1N | 20 | . | -5 | 2 | 9 | -2
COc1ccc(C(=O)O)cc1S(=O)(=O)N1CCN(Cc2ccc3c(c2)OCO3)CC1 | . | 0 | . | 1 | . | 0
CCOC(=O)C1(NC(=O)C2(NC(=O)CN3C(=O)c4ccccc4C3=O)CCCC2)CCCC1 | . | 0 | . | 2 | . | .
CS(=O)(=O)c1ccc(Cl)c(NC(=O)CSC(=S)N2CCCC2)c1 | -6 | 1 | -2 | 2 | -4 | 0
